# ± gives the standard deviation of the averaged measurements. The full ranking holds about 25,000 sequences; the median of “ln(normalized median fluorescence intensity)” is about 7.9, and the highest 2% start at about 11. The list comes from a sample in which the highest values are over-represented; it also holds similar and randomly drawn sequences.
# System: PfAP2-I AP2 domain 3 (GST-tagged)
# Experiment: gcPBM binding intensity (ln(normalized median fluorescence intensity)); higher = stronger DNA binding
# Summary of the method: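 Binding intensity is the highest Masliner-normalised natural-log median intensity over replicate spots in either probe orientation. To obtain it, GST-tagged P. falciparum DNA-binding domains made in E. coli were incubated for 1 h on an Agilent 4 × 180k array of primer-extended double-stranded 36-bp intergenic genomic probes plus negative controls. Detection used Alexa488 anti-GST antibody with scanning at 488 nm.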
row,Sequence,gcPBM binding intensity (ln)
1,TTTTATGTTCTTAATGCACACTTATAAGTATCTTAT [CACACA_site4895],11.4 ± 0.72
2,TTACAAAAATGTGGTTGTACACAAACAAAAAAAATA [XGTACX_site8506],8.35 ± 0.29
3,TTTTTTTTTTTTTTTACACACTGCATACAAGAAAAA [CACACA_site5642],8.54 ± 0.66
4,TATGTATTAATGAGAACATGCAAAATAATAAACAAT [TGCATGCA_site362],8.45 ± 0.59
5,TGTGTAATATTCTGTTGTACATAACTCATAAATAAA [XGTACX_site5308],7.95 ± 0.31
6,TATGTTTACATATACGTGCACATGAATGTATACATT [GTGCAC_site9894],10.7 ± 0.29
7,TTTTTTATTTAAAGTAGTACTTTTTAGAAAACAAAA [XGTACX_site6759],7.68 ± 0.29
8,TGCATAAATTTATGCACACATAAAAAAAAAAAAAAA [CACACA_site2923],10 ± 0.64
9,ATATATTTTTTAAACACACACATAAATATTTGTGTA [CACACA_site2879],7.84 ± 0.49
10,ACCCATTTTAATTTAGTGCACATTTTACCTTTATAC,11.4 ± 0.35
11,AATGTACGTTTTATAACACACACACTAATAAAAAAA [CACACA_site9286],8.23 ± 0.36
12,TAAATTATAACGTGCACACATATTTAAAATGAAATG [CACACA_site2820],11.3 ± 0.23
13,GAAATATAATTTATTACACACATTTTAAAAAAATTC [CACACA_site1087],7.74 ± 0.18
14,GACAATTATATGTAGGTGCATATACAAATTTTTTAA,10.4 ± 0.57
15,CATATAATTTTATGGGTGCATTTTTTTGTAAGACCA,10.1 ± 0.58
16,CATAATTTAAAAAAGGTGCAAAATGGATAATATATA [GTGCAC_site9657],11.1 ± 0.57
17,GAATAAATATTAAATGTGCACTTGAATAGATGTAAA,10.1 ± 0.16
18,TTTGTGTATATAACAGTGCAATATTATAAATATAAA [GTGCAC_site9750],10.5 ± 0.51
19,TATAACATTTTTTTCAAAATAGCTTTAGAAATAAAG [CACACA_negctrl_site718],7.37 ± 0.54
20,TAAACATAAATATGCACACATATACATATATTCATA [CACACA_site2667],8.69 ± 0.099
21,TTACTTAATAGACACACACACAAAAAAAAAAAAAAA [CACACA_site6572],8.12 ± 0.49
22,TTATCGGTATAATATAGTACATATAGATATATAATA [XGTACX_site1440],7.7 ± 0.39
23,TTCAAAAGATATATCGTGCACATATATATGATGAAA,11.155 ± 0.007

row,Sequence,gcPBM binding intensity (ln)
1,ACACATACATACATATGTACATATATACATATATAC [XGTACX_site5559],8.45 ± 0.83
2,ATTATATATATGTGCACACAAAAGATATATATATAT [CACACA_site5205],10.2 ± 0.13
3,TATTTTGCAAAATGTGCATGTTGTGTATTATGTGAC [TGCATGCA_site59],8.97 ± 0.51
4,CAAAATATTTTTATAACACACATATATATAATGTGC [CACACA_site4767],7.8 ± 0.52
5,ACCTTATAAAAAAAAAGTACATATATAAATAATAAA [XGTACX_site4338],8.29 ± 0.13
6,TATTTTTATTATATGGTGCATATATACATACATATA,10.7 ± 0.79
7,ATATGCATAAAAAGAGGTACACATAAAATATATATA [XGTACX_site5864],8.19 ± 0.64
8,TTAAAAAATAACAAGGTGCAAATAGGTTTATAAAAT,10.84 ± 0.064
9,AAAAAGAATATAAGTAGTACAGTGCATATAATAATT [XGTACX_site617],10.3 ± 0.37
10,TTAATTTATTTATGCACACATATATAATTACCCATA [CACACA_site682],10.2 ± 0.67
11,TCAACACACGTGGAATGTACTTTAGTATAAGAATTC [XGTACX_site7842],7.74 ± 0.64
12,GCTCATATGACAACAACACACAAAAAAATAAAATGA [CACACA_site714],7.8 ± 0.69
13,ATTTATTTTATATGTTGTACAAACATTTTAAAACAT [XGTACX_site6919],7.79 ± 0.38
14,ATTGTGCACTTATATGCACACATTTTAGTTTTTTTT [CACACA_site2028],11.4 ± 0.69
15,AAATATATATATAGTTGTACATATATCGTATATATT [XGTACX_site7867],7.57 ± 0.45
16,TGTATGTTTGGGTGCACACATAAATATTATATATAG [CACACA_site3397],10.5 ± 0.57
17,TGTCGGCTTAGATTAGTGCACTGAAAAATGAAGTAT [GTGCAC_site9919],11.8 ± 0.28
18,CCACGAGAATATATAGTGCATAATAATTTTTTTTTG,11.1 ± 0.4
19,AATATTGTATATAATAAACACACAATATTAAAAATA [CACACA_site8262],7.57 ± 0.39
20,TTTTTATAGAATTTAACACACATTTCATATAAAAAA [CACACA_site7453],7.86 ± 0.47
21,TTTTCATTTGTGACAGTGCAAAATGTTATATTAAAA [GTGCAC_site9647],9.99 ± 0.3
22,TAAATATTTTTAGATGCATGCAATAATTACCCAAAG [TGCATGCA_site636],8.15 ± 0.78
23,TAATTATTTTAAAAAGTGCATTAAAAGATATTAAAT [GTGCAC_site9694],11.4 ± 0.56

# Reference: the supplement of paper PMC11417369
